# A number with no mark means an inactive call.
# Tested on: Pectobacterium parmentieri SCC3193
# Experiment: DuctApe activity index (growth/respiration on compound as sole nutrient source, blank-subtracted) (activity index (0-3)); higher = stronger utilization of the compound, active = 3 or more
# Conditions: nutrient role (plate category): carbon
# Procedure: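 Biolog Phenotype Microarray plates PM1, PM2A (carbon), PM3 (nitrogen) and PM4 (phosphorus/sulfur) inoculated with P. parmentieri SCC3193 in M9-C minimal salts medium with Biolog dye A, and read in the OmniLog for 46 h. Each well was tested in triplicate and the experiment was run twice. DuctApe computed a blank-subtracted activity index (AV, 0-3) from the mean curves; growth is positive at AV >= 3 and negative at AV <= 2.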
row,Compound,DuctApe activity index
1,CSCC[C@H](N)C(=O)O [L-Methionine],0
2,O=C(O)C(O)C(O)C(=O)O (stereo not given) [m-Tartaric acid],3 (active)
3,C[C@H](O)C(=O)O [L-Lactic acid],2
4,C[C@H](N)C(=O)O [L-Alanine],0
5,N[C@@H](Cc1c[nH]cn1)C(=O)O [L-Histidine],0
6,OC[C@H]1OC(O[C@H]2[C@H](O)[C@@H](CO)OC(O[C@H]3[C@H](O)[C@@H](CO)OC(O)[C@@H]3O)[C@@H]2O)[C@H](O)[C@@H](O)[C@@H]1O (stereo not given in full) [Laminarin],0
7,OC[C@@H](O)[C@@H](O[C@@H]1O[C@H](CO)[C@H](O)[C@H](O)[C@H]1O)[C@H](O)[C@@H](O)CO [D-Lactitol],0
8,O=P(O)(O)OC[C@H]1OC(O)(CO)[C@@H](O)[C@@H]1O (stereo partly drawn) [D-Fructose-6-Phosphate],3 (active)
9,C[C@@H](N)C(=O)O [D-Alanine],0
10,N[C@@H](Cc1ccccc1)C(=O)O [L-Phenylalanine],0
11,N[C@H]1C(O)O[C@H](CO)[C@@H](O)[C@@H]1O (stereo partly drawn) [D-Glucosamine],3 (active)
12,CO[C@@H]1O[C@H](C(=O)O)[C@@H](O)[C@H](O)[C@H]1O [b-Methyl-D-Glucuronic acid],0
13,O=c1ccn([C@@H]2O[C@H](CO)[C@@H](O)[C@H]2O)c(=O)[nH]1 [Uridine],1
14,N[C@H](CC(=O)O)C(=O)O [D-Aspartic acid],3 (active)
15,NC(=O)[C@H]1O[C@@H](O)[C@H](O)[C@@H](O)[C@@H]1O [Glucuronamide],0
16,O=C(O)[C@@H]1C[C@@H](O)CN1 [Hydroxy-L-Proline],0
17,O=C(O)[C@H]1OC(O)[C@H](O)[C@@H](O)[C@@H]1O (stereo partly drawn) [D-Glucuronic acid],0
18,NCC(=O)O [Glycine],0
19,"C[N+](C)(C)CC(O)CC(=O)[O-] (racemic) [D,L-Carnitine]",0

# Same assay, conditions: nutrient role (plate category): nitrogen
row,Compound,DuctApe activity index
1,CSCC[C@H](N)C(=O)O [L-Methionine],0
2,Nc1[nH]cnc2ncnc1-2 [Adenine],0
3,C[C@H](N)C(=O)O [L-Alanine],0
4,N[C@@H](Cc1c[nH]cn1)C(=O)O [L-Histidine],0
5,NC(=O)NC(N)=O [Biuret],0
6,C[C@@H](N)C(=O)O [D-Alanine],0
7,N[C@@H](Cc1ccccc1)C(=O)O [L-Phenylalanine],0
8,N[C@H]1C(O)O[C@H](CO)[C@@H](O)[C@@H]1O (stereo partly drawn) [D-Glucosamine],3 (active)
9,NCCCCN=C(N)N [Agmatine],0
10,O=c1ccn([C@@H]2O[C@H](CO)[C@@H](O)[C@H]2O)c(=O)[nH]1 [Uridine],0
11,N[C@H](CC(=O)O)C(=O)O [D-Aspartic acid],2
12,NC(=O)[C@H]1O[C@@H](O)[C@H](O)[C@@H](O)[C@@H]1O [Glucuronamide],2
13,NC(N)=O,0
14,CC(O)C(N)=O (racemic) [DL-Lactamide],0
15,NCC(=O)O [Glycine],0

# Same assay, conditions: nutrient role (plate category): phosphate & sulphur
row,Compound,DuctApe activity index
1,CSCC[C@H](N)C(=O)O [L-Methionine],1
2,O=S(=O)(O)SSS(=O)(=O)O [Tetrathionate],1
3,CSCC[C@@H](N)C(=O)O [D-Methionine],2
4,O=P(O)(O)OC[C@H]1OC(O)[C@@H](O)[C@@H](O)[C@@H]1O (stereo partly drawn) [D-Mannose-6-Phosphate],1
5,O=S(O)(O)=S [Thiosulfate],0
6,O=S1(=O)CCCC1 [Tetramethylene Sulfone],0

# Reference: the supplement of paper PMC6518042
